Only some compounds are listed: those with a hit (about 3% of all), similar ones and a draw of the others.
NALP3 yeast inh: blocks the NALP3 inflammasome reconstituted in yeast; AID 2825; 330,000 compounds, 0.39% hits; Yeast reconstituted NLRP3/ASC/caspase-1, beta-gal luminescence, 24 h; inhibition, % at 10 µM;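 active = inhibition of 50% or more; inactive = inhibition below 50%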;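 note: plate controls were induced DMSO wells for no effect and uninduced yeast grown without galactose for full effect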
Bfl-1 A1 inh: inhibitors of the anti-apoptotic protein A1, read as caspase activation. MEF A1-2A-BIM cells, Caspase-Glo 3/7 luminescence, 3 h; percent of clofoctol response, vehicle zero. 330,000 compounds, 0.066% hits. AID 2462. caspase activation, % (no concentration beside the values);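 active = over half of replicate activation scores above 10%, or exactly half above 10 with the replicate mean above 10; inconclusive = replicate mean below 10 yet half the replicates above 10; inactive = over half of replicates below 10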
NALP1 yeast inh: inhibitors of NALP1 inflammasome in yeast; S. cerevisiae NALP1/ASC/caspase-1 growth, X-gal OD620, 72 h; inhibition, % at 10 µM; 280,000 compounds, 0.61% hits; AID 2071; in the data active = inhibition mostly above about 24%, no sharp cut-off; inactive = mostly below about 32%
CHT inh: human CHT choline transport inhibition; Q9GZV3; CHT-expressing cells, membrane potential dye, choline response; stronger effect = lower value; B-score at 10 µM; 310,000 compounds, 0.86% hits; AID 488975;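 active = B-score over 3 SD under the library average, and starting fluorescence ratio not unusually high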;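 note: choline stimulus applied at its EC90 after an EC20 pre-addition; B-score computed on integrated fluorescence ratio after choline addition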
Target sequence (Q9GZV3 whole entry, looked up): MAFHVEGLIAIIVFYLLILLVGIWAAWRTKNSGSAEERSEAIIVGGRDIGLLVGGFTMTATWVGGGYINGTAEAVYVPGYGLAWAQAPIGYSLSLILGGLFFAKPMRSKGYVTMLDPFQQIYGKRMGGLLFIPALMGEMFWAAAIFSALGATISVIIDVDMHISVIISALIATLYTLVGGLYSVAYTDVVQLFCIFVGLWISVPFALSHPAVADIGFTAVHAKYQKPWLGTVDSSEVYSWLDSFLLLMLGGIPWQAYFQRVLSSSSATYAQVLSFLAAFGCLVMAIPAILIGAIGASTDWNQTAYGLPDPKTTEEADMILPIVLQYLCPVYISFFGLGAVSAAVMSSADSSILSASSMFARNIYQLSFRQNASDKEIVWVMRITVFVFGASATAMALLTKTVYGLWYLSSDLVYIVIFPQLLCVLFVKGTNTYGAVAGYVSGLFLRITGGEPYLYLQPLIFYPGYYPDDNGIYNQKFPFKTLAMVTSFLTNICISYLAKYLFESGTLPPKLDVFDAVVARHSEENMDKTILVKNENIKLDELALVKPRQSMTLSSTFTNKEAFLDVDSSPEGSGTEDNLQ
CHT allo act: human CHT allosteric activation. AID 488977. CHT-expressing cells, membrane potential dye, choline EC20; stronger effect = higher value; LV-AA mutant CHT in HEK293 cells. 310,000 compounds, 0.49% hits. B-score at 10 µM;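 active = initial fluorescence not abnormally high and integrated response B-score, plate-corrected, over 3 SD above library mean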
SUMO Mot1 rescue: blocks SUMOylation pathway, rescuing yeast Mot1-301 growth. S. cerevisiae Mot1-301 growth rescue, ATP luminescence, 38.5C; percent above DMSO median, 100 means doubled. growth rescue, % at 18.8 µM. 320,000 compounds, 1% hits. AID 2716;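 active = every valid replicate shows activation above 250% relative to neutral control wells; inactive = the rest, any valid replicate at or below 250%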;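 note: OY570 slx delta 5 strain wells were the positive control but not used for scaling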
NALP3 yeast conf: confirmation of NALP3 inhibitors in yeast | shares compounds with NALP3 yeast inh | yeast expressing human NALP3, luminescence | inhibition, % at 10 µM | 1,300 compounds, 81% hits | AID 435006; in the data active = inhibition above about 48%
Casp1-ASC yeast: caspase-1-ASC yeast counter-screen hit; shares compounds with NALP3 yeast inh; yeast expressing Caspase-1-ASC, luminescence counter screen; inhibition, % at 10 µM; 1,000 compounds, 66% hits; AID 488784
NALP3 retest: confirmation retest of NALP3 inhibitors in yeast; 1,000 compounds, 53% hits; yeast expressing human NALP3, luminescence read-out; shares compounds with NALP3 yeast inh; inhibition, % at 10 µM
Active calls of the source: *; i = inactive; ? = inconclusive; · = no result given. Cut-off read from the data, not from the text of the source, unless noted: active = inhibition above about 50%; inactive = the rest.

SMILES	NALP3 yeast inh	Bfl-1 A1 inh	NALP1 yeast inh	CHT inh	CHT allo act	SUMO Mot1 rescue	NALP3 yeast conf	Casp1-ASC yeast	NALP3 retest
Oc1c(I)cc(I)c2cccnc12	65*	·	52	i	i	·	62*	26	24
O=C(NC1CCN(S(=O)(=O)c2cccc(Cl)c2)CC1)C1CCCCC1	53*	-2	35	i	i	8	56*	25	20
COC(=O)C1CN(C(=O)COc2cccc(C)c2C)c2ccccc2O1 (configuration not stated)	16	0	15	i	i	-5	·	·	·
Cc1ccc(NC(=O)COC(=O)c2ccc(Cl)nc2)cc1S(=O)(=O)N1CCCCC1	5	-1	·	·	·	2	·	·	·
CC(C)(C)c1ccc(C(=O)N/N=C/c2cccc(Cl)c2)cc1	54*	-1	27	i	i	29	71*	54*	41
CCOC(=O)C1CCN(CC(C)(C)NS(=O)(=O)c2ccc(C)cc2)CC1	18	0	22	i	i	46	·	·	·
CCc1nnc(NC(=O)CN2CCCC(C)C2)s1 (configuration not stated)	4	-1	7	i	i	9	·	·	·
CCOc1cc(NC(=S)NC)c(OCC)cc1NC(=O)c1ccco1	6	-1	·	i	i	-1	·	·	·
O=C(Nc1ccc(NC(=O)c2cccs2)c(Cl)c1)c1cccs1	61*	2	1	i	i	19	84*	64*	60*
NC(=O)CC(NC(=O)Cc1ccc(Br)cc1)c1ccc(N2CCC(Cc3ccccc3)CC2)c([N+](=O)[O-])c1 (configuration not stated)	51*	0	·	i	i	-2	80*	18	4
COC(=O)CSc1nc2cc3c(cc2cc1C)OCCO3	69*	0	0	i	i	-3	73*	80*	71*
O=C(Nc1nccs1)c1ccc(Cl)s1	51*	-3	1	i	i	-1	70*	60*	50
COc1cc2[nH]c(C(=O)N3CCN(c4ccc(F)cc4)CC3)cc2c(OC)c1OC	21	0	14	i	i	0	·	·	·
O=C(c1ccccc1)c1c(-c2ccccc2)[nH]n(-c2ccccc2)c(=O)c1=O	10	0	·	i	i	18	·	·	·
CCc1sc(C(=O)Nc2nccs2)cc1C	53*	-9	12	i	i	19	72*	81*	70*
CCSC1(SCC)N=C(N)C2(C#N)C(c3ccc(F)cc3)C12C#N (configuration not stated)	59*	1	15	i	i	10	50*	65*	47
O=C(Nc1ccc(-c2cn3ccccc3n2)cc1)c1cccs1	57*	-10	0	i	i	7	76*	72*	62*
Nc1c(-c2ccccc2)cnn1-c1ccccc1	15	-10	10	i	i	-46	·	·	·
Cc1nc(SCC(=O)NC2CCCC2)c2c(C)c(C)sc2n1	54*	0	15	i	i	-6	56*	38	29
CNC(=O)c1nnsc1S(=O)(=O)c1ccc(Cl)cc1	59*	·	90*	·	·	·	67*	65*	47
CN1c2ccccc2C(O)=C(C(=S)Nc2ccccc2)S1(=O)=O	14	-2	30	i	i	0	·	·	·
COc1cc(/C=C2/NC(=O)NC2=O)cc(Br)c1OCc1ccccc1	4	0	-6	i	i	-18	·	·	·
N#C/C(=N\Nc1ccc(Cl)cc1)C(=O)c1ccsc1	55*	0	14	i	i	12	35	·	·
CN(Cc1ccccc1)S(=O)(=O)c1ccc(OCC(=O)NCc2ccccn2)cc1	28	0	-1	i	i	-1	·	·	·
Cc1nc(CSc2nc3[nH]ncc3c(=O)n2-c2ccccc2)cs1	16	1	-15	i	i	-8	·	·	·
SMILES	NALP3 yeast inh	Bfl-1 A1 inh	NALP1 yeast inh	CHT inh	CHT allo act	SUMO Mot1 rescue	NALP3 yeast conf	Casp1-ASC yeast	NALP3 retest
Cc1ccc(Cl)cc1N1CCN(C(=O)CCS(=O)(=O)c2ccc3c(c2)NC(=O)CO3)CC1	3	0	-1	i	i	4	·	·	·
CCc1noc(C)c1C(=O)Nc1ccc(C(F)(F)F)cc1	50*	-1	15	i	i	15	62*	49	46
CC1(C)c2ccccc2-n2c1cc1oc(=O)cc(O)c1c2=O	76*	1	·	i	i	-4	80*	67*	72*
Cc1sc2nc(C3CC3)nc(SCC(=O)NCc3ccco3)c2c1C	51*	0	18	i	i	-11	26	·	·
CCOC(=O)C1=C(COC(=O)Cc2ccc(Cl)cc2)NC(=O)NC1C (configuration not stated)	14	0	·	·	·	2	·	·	·
Cc1nc2ccccc2c(N)c1C(=O)/C=C/c1ccccc1	75*	-1	18	i	i	172	74*	56*	38
CC(=O)C[C@H]1c2cc(C(F)(F)F)ccc2S(=O)(=O)N1c1ccc(N(C)C)cc1	11	1	·	i	i	6	·	·	·
COc1ccc(S(=O)(=O)NNC(=O)Cc2csc(C)n2)cc1[N+](=O)[O-]	3	0	·	i	i	9	·	·	·
CCN(C(=O)COC(=O)COc1ccc(Cl)c(C)c1)C1CCS(=O)(=O)C1 (configuration not stated)	1	0	·	·	·	-20	·	·	·
Cc1cc([N+](=O)[O-])cc(/C=N\NC(=O)C2COc3ccccc3O2)c1O (configuration not stated)	51*	-4	-19	i	i	-16	70*	78*	69*
NC(=S)N/N=C/c1ccccc1OCc1cccc(Cl)c1	56*	1	-4	i	i	17	67*	58*	40
CCc1noc(C)c1C(=O)Nc1nc(-c2cccs2)cs1	56*	0	·	i	i	1	71*	62*	60*
N#C/C(=C\c1ccc(Cl)cc1)C(=O)Nc1cccnc1	7	0	-4	i	i	-1	·	·	·
CCCCC(OC(=O)CN1C(=O)COc2ccccc21)C(=O)NC1CCCCC1 (configuration not stated)	8	0	-5	i	i	9	·	·	·
CCc1nnc2c(NCCc3ccccc3)nc3ccccc3n12	11	0	26	i	i	14	·	·	·
COCCn1c(SCC(=O)NC(=O)NC2CCCC2)nc2ccccc2c1=O	3	0	·	·	·	-12	·	·	·
CN1CCN(C(c2ccc(Br)cc2)c2cc(Cl)c3cccnc3c2O)CC1 (configuration not stated)	57*	0	-2	i	i	268	37	·	·

Assay outcomes deposited in PubChem BioAssay by several laboratories.
